PubChem BioAssay (NCATS)
Values joined by “and” are separate entries in the source; they are usually repeats but may differ in a detail not shown here. Identical values can stand only once. Values without a mark were called inactive. Results filed as inconclusive are left out. Active and inactive are the calls of the source. Unless noted, the call rests on the fitted dose curve.

How the values were obtained:
[1] = Primary qHTS for Huh7 cytotoxicity: counterscreen for inhibitors of MERS-S pseudotyped particle cell entry (AID 1479147); conditions: outcome: dose series up to 57.1 µM unless noted
[2] = Primary qHTS for Vero E6 cytotoxicity: counterscreen for inhibitors of SARS-S pseudo-typed particle cell entry (AID 1479150); conditions: outcome: dose series up to 57.1 µM unless noted; further: on the % scale 0 is the no-effect control and ±100 the full control effect
[3] = Cell Viability - BJ (AID 421); conditions: BJ fibroblast viability, qHTS;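 further: potency means the concentration at half of the fitted maximal effect; cells exposed to compound for 40 hours at 37 °C before readout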
In short: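 Luminescent ATP signal (CellTiter-Glo, 20 min at room temperature) served as the read-out of viable BJ cells after 40 hours of compound treatment. Responses were scaled between DMSO and 100 uM tamoxifen, and AC50 values were obtained by Hill modeling.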

[4] = Cell Viability - Jurkat (AID 426;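 active means dose-dependent loss of cell ATP signal giving a full or clear fitted curve, ranked by lower potency value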; further: potency means the concentration at half of the fitted maximal effect); conditions: qHTS
In short: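 Jurkat (Clone E6-1) cells, 5000/well in complete medium, exposed to compounds for 40 hr at 37C; intracellular ATP measured by CellTiter-Glo luminescence after 20 min at room temperature. AC50 from Hill fits.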

[5] = Cell Viability - HepG2 (AID 433); conditions: qHTS;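 further: potency means the concentration at half of the fitted maximal effect; potency for ATP loss meaning cytotoxicity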
In short: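 Read-out is luciferase-based quantitation of cellular ATP as a measure of viable HepG2 cells after 40 h treatment at 37 °C. Signal decrease is scaled between DMSO-only and 100 uM tamoxifen controls, with AC50 fitted by the Hill equation.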

[6] = Cell Viability - MRC5 (AID 434); conditions: MRC5 lung fibroblast viability, qHTS;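 further: potency means the concentration at half of the fitted maximal effect; potency reflects cytotoxicity seen as loss of intracellular ATP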
In short: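 qHTS cytotoxicity in human lung fibroblast MRC5 cells; 40 hr treatment, 37 °C; cellular ATP by luciferase luminescence; DMSO = 0%, 100 uM tamoxifen = 100% inhibition; Hill-fit AC50.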

[7] = Cell Viability - N2a (AID 540; active means well fitted curve in the direction sought with a large enough effect; an effect the other way counts as inactive or inconclusive;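 further: plate controls were DMSO alone for no effect and tamoxifen control for full effect; nearly all actives have a fitted effect of over 45% in size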); conditions: N2a mouse neuroblastoma cell viability; at 92.2 µM (top of the series)
In short: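 Mouse neuroblastoma N2a cells, 1500/well, exposed to compounds 40 h at 37 °C in complete medium. Viability measured as cellular ATP by CellTiter-Glo luminescence; AC50 from Hill fits of concentration-response.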

[8] = Cell Viability - HUV-EC-C (AID 542; active means well fitted curve in the direction sought with a large enough effect; an effect the other way counts as inactive or inconclusive; further: on the % scale 0 is the no-effect control and ±100 the full control effect; nearly all actives have a fitted effect of over 35% in size)
In short: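 HUV-EC-C human vascular endothelial cells, 1000/well, exposed to compound for 40 hr at 37 °C in complete medium. Intracellular ATP was read by CellTiter-Glo luminescence. AC50 came from Hill-equation fits of concentration-response data.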

[9] = Cell Viability - Mesenchymal (AID 546; active means well fitted curve in the direction sought with a large enough effect; an effect the other way counts as inactive or inconclusive;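 further: cells exposed to compound for 40 hours before reading; 0% = DMSO only and -100% = 100 µM tamoxifen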)
In short: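 AC50 values reflect the drop in intracellular ATP in a human kidney mesenchymal line derived from normal glomeruli. Treatment lasts 40 hr at 37 °C in complete medium, and the signal comes from CellTiter-Glo luminescence.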

[10] = Cellular Toxicity (caspase-3) HepG2 (AID 654; active means well fitted curve in the direction sought with a large enough effect; an effect the other way counts as inactive or inconclusive;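 further: cells exposed to compound for 16 hours before reading; 0% = DMSO alone and 100% = caspase signal from 100 µM tamoxifen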)
In short: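 HepG2 cells (1500/well) were treated 16 h at 37 °C in complete medium, then caspase 3/7 activity was read by Caspase-Glo luminescence. Data were normalized to DMSO and 100 uM tamoxifen; AC50 came from Hill-equation fits of qHTS concentration-response.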

[11] = qHTS Assay for Identification of Small Molecule Inducers of Hypoxia Response (AID 2120; active means well fitted curve in the direction sought with a large enough effect in the signal ratio, with a control signal flat, not every such curve was filed as active; the % refers to the signal ratio; further: 0% is about no effect)
In short: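 HRE-bla ME-180 cells in Opti-MEM with 0.5% dialyzed FBS, pre-plated 4-5 h, then compound titration for 17 h at 37 degrees Celsius. CCF4 loaded 2.5 h at room temperature; 460/530 nm ratio gave %Activity and AC50 for induction.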

[12] = target: Bile acid receptor (Homo sapiens) (UniProt Q96RI1); assay: qHTS assay for small molecule antagonists of farnesoid X receptor signaling (AID 588526); further: potency means the concentration at half of the fitted maximal effect
In short: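 Beta-lactamase reporter antagonist mode: HEK293T FXR-UAS-bla cells, titrated compound, CDCA stimulation, 16 h 37 C, CCF4 dye 2 h RT. Data normalized to CDCA 50 uM and DMSO; Hill-fit IC50.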

[13] = target: Bile acid receptor (Homo sapiens) (UniProt Q96RI1); assay: qHTS assay for small molecule agonists of farnesoid X receptor signaling (AID 588527); conditions: HEK293T FXR-UAS-bla, beta-lactamase ratio, 16 h; activation: active compounds read high;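 further: 0% = vehicle basal and 100% = reference agonist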
In short: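 FXR-UAS-bla HEK293T, 10% dialyzed FBS; cpds up to 92 uM titration, 16 h 37 C; CCF4 dye 2 h RT; fluorescence. Normalized to chenodeoxycholic acid 100 uM (100%) and DMSO (0%); Hill fit gives EC50, efficacy.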

[14] = target: Glucocorticoid receptor (Homo sapiens) (UniProt P04150); assay: qHTS assay for small molecule agonists of glucocorticoid receptor signaling (AID 588532; active means well fitted curve in the direction sought with a large enough effect in the signal ratio, with a control signal flat; the % refers to the signal ratio;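 further: 100% = dexamethasone at 0.1 µM and 0% = DMSO only wells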); conditions: HeLa MMTV-bla, beta-lactamase ratio, agonist, 18 h; active compounds read high; percent of dexamethasone control, DMSO zero
In short: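 Agonist-mode qHTS: GRE-driven beta-lactamase in HeLa cells exposed 18 h to titrated compounds (up to 92 uM), then CCF4 ratio read after 2 h at RT; Hill-fitted EC50, efficacy relative to 0.1 uM dexamethasone.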

[15] = target: Thyroid hormone receptor beta (Homo sapiens) (UniProt P10828); assay: qHTS assay for small molecule antagonists of thyroid hormone receptor beta signaling (AID 588547; active means well fitted inhibition curve with a large enough effect in the signal ratio, with a control signal flat, not every such curve was filed as active; the % refers to the signal ratio;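 further: cells stimulated with 0.4 nM T3 agonist during compound exposure; on the % scale 0 is the no-effect control and ±100 the full control effect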); conditions: TR-UAS-bla HEK293, beta-lactamase ratio, antagonist mode, 18 h
In short: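 Inhibition of T3-driven (0.4nM final) beta-lactamase reporter activity was measured over 0.59 nM to 92 uM compound after 18 h at 37 C. The cells were GripTite HEK293 TR-UAS-bla in charcoal/dextran-stripped serum, with CCF4 ratio read-out and IC50 from Hill fits.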

[16] = qHTS assay for small molecule disruptors of the mitochondrial membrane potential - 1 hr assay (AID 651754); further: potency means the concentration at half of the fitted maximal effect; nearly all actives have a fitted effect of over 35% in size
In short: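 HepG2 cells, attached overnight, were exposed to compound for 1 hr at 37C, then stained 30 min with a potentiometric dye. Ratio of red aggregate (590nm) to green monomer (535nm) fluorescence reports membrane potential; collapse shifts signal toward green.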

[17] = qHTS assay for small molecule disruptors of the mitochondrial membrane potential - 5 hr assay (AID 651755); further: potency means the concentration at half of the fitted maximal effect; nearly all actives have a fitted effect of over 40% in size
In short: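 HepG2, 2,000 cells/well, overnight attach; cpd or DMSO 5 hr, 37C/5% CO2; Mito-MPS 30 min 37C; fluor 490/535 + 540/590 nm.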

[18] = target: Tumor necrosis factor (Homo sapiens) (UniProt P01375); assay: qHTS assay to identify small molecules that stimulate Tumor Necrosis Factor-alpha (TNF-alpha) secretion (AID 651757; active means well fitted curve in the direction sought with a large enough effect in the signal ratio; the % refers to the signal ratio; further: 0% is about no effect)
In short: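 THP-1 cells (3000/well) exposed to compounds 17 hrs at 37 C. Secreted TNF-alpha detected by HTRF with cryptate- and XL665-labeled anti-TNF-alpha antibodies after 3 hr at room temperature.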

[19] = target: Nuclear receptor ROR-gamma (Homo sapiens) (UniProt P51449); assay: qHTS assay for small molecule antagonists of the retinoid-related orphan receptor gamma (ROR-gamma) signaling pathway (AID 651802; active means well fitted curve in the direction sought with a large enough effect; an effect the other way counts as inactive or inconclusive; further: potency means the concentration at half of the fitted maximal effect; nearly all actives have a fitted effect of over 60% in size)
In short: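 CHO cells with TET-inducible ROR-gamma and RORE-luciferase reporter, dosed then doxycycline-induced. After 16 h at 37C, One-Glo luminescence read; decreased signal indicates antagonism.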

[20] = ZIKV-mCherry secondary qHTS for Zika virus inhibitors (AID 1347158; active means well fitted curve in the direction sought with a large enough effect; an effect the other way counts as inactive or inconclusive; further: potency means the concentration at half of the fitted maximal effect); conditions: Vero cells, ZIKV-mCherry infection imaging, 48-72 h
In short: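 Vero cells (5,000/well) were given compound, then infected with ZIKV-mCherry at MOI 1 for 48–72 h at 37 °C. After PFA fixation and Hoechst staining, imaging gave percent mCherry-positive cells. The positivity threshold was RFU above 450, 3 SD over negative controls.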

Chain of Bile acid receptor (Homo sapiens) (Q96RI1 whole entry, looked up): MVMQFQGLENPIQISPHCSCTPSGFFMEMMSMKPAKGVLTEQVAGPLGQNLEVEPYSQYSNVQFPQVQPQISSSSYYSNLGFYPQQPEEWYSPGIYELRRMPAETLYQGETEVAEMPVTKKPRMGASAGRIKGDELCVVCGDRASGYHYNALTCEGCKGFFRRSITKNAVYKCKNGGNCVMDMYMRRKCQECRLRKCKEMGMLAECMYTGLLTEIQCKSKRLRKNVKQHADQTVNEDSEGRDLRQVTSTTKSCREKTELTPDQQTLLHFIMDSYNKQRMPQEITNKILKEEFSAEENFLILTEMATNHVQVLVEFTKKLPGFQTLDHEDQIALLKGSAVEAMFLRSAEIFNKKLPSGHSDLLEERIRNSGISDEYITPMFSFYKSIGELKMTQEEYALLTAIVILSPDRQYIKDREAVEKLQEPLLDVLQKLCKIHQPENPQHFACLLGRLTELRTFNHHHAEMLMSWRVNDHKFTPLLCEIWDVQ
Chain of Nuclear receptor ROR-gamma (Homo sapiens) (P51449 whole entry, looked up): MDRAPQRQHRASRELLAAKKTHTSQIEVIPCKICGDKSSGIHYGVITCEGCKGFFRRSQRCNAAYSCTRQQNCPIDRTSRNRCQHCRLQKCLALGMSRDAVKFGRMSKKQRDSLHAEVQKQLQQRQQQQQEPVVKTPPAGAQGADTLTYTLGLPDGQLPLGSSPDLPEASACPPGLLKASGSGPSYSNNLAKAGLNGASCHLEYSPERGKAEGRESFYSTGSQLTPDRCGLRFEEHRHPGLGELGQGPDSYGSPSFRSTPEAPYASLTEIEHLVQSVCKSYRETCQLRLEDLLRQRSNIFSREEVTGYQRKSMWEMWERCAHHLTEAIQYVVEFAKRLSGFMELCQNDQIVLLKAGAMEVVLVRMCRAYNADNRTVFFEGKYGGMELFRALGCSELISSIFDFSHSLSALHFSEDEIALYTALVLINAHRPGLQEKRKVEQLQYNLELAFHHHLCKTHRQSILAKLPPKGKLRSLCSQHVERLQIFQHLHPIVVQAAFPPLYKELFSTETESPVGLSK
Chain of Tumor necrosis factor (Homo sapiens) (P01375 whole entry, looked up): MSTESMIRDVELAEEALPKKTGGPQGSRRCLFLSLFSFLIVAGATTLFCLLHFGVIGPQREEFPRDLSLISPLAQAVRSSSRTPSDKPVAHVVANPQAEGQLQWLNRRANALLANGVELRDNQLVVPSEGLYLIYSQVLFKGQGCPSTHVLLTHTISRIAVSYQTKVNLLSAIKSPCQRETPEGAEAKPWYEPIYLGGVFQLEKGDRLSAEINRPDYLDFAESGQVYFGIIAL
Chain of Glucocorticoid receptor (Homo sapiens) (P04150 whole entry, looked up): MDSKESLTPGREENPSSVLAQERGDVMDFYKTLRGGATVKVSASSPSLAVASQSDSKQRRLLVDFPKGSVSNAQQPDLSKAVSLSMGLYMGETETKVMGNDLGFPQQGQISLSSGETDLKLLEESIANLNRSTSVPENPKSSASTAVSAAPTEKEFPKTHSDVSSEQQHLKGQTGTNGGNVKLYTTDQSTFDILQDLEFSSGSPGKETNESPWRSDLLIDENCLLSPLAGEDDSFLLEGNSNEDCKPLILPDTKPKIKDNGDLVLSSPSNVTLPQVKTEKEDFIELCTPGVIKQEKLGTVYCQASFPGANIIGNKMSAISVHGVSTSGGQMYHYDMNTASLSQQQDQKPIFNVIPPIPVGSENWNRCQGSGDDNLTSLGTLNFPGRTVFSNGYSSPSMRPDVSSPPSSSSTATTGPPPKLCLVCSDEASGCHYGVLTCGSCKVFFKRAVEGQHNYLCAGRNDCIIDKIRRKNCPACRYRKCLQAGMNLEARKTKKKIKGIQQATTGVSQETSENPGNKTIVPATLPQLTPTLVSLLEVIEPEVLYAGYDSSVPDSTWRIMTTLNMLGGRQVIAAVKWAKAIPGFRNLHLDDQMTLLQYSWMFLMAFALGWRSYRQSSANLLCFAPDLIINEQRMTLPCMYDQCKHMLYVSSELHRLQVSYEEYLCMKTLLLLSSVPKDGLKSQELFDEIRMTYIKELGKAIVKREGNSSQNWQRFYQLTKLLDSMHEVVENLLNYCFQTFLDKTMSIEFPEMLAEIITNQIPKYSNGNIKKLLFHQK
Chain of Thyroid hormone receptor beta (Homo sapiens) (P10828 whole entry, looked up): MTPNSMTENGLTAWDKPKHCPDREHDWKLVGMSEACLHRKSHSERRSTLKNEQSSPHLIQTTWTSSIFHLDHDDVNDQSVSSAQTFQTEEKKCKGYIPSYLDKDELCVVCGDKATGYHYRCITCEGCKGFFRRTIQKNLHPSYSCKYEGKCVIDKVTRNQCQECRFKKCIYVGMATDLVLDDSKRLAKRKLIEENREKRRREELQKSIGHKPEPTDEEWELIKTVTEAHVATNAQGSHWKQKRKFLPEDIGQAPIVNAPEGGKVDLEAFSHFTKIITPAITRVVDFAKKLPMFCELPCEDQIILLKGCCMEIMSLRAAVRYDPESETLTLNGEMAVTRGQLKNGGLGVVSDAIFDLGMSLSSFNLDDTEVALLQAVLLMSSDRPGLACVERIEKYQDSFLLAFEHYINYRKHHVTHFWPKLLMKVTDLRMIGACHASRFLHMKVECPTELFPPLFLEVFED

| Compound | outcome [1] | outcome [2] | Potency [3] [µM] | Potency [4] | Potency [5] [µM] | Potency [6] [µM] | activity change, negative = cytotoxicity [7] | outcome [8] | outcome [9] | outcome [10] | outcome [11] | Potency [12] | activation [13] | activation [14] [%] | activity change % (negative = inhibition) [15] [%] | Potency [16] | Potency [17] | outcome [18] | Potency [19] | Potency [20] |
| --- | --- | --- | --- | --- | --- | --- | --- | --- | --- | --- | --- | --- | --- | --- | --- | --- | --- | --- | --- | --- |
| CC(=O)OC[C@@H]1O[C@@H](n2ccc(=O)[nH]c2=O)[C@H](OC(C)=O)[C@H]1OC(C)=O | inactive | inactive |  |  |  |  |  |  |  |  |  |  |  |  |  |  |  |  |  |  |
| Oc1c(Cl)c(Cl)c(Cl)c(Cl)c1Cl |  |  | > 92 | 47.6 µM (active) | > 92 | > 92 | -109% (active) | inactive | inactive | inactive | inactive | 25.1 µM (active) | 0.631% and 4.93% | -3.18 | -4.36 | 42.2 µM (active) | 42.2 µM (active) | inactive | 16.8 µM (active) | 11.2 µM (active) |
